# SF-1 inh – inhibitors of human SF-1, primary screen, cell-based, CHO-K1, Gal4-SF-1 LBD, luciferase luminescence; Steroidogenic factor 1 (Homo sapiens), Q13285; inhibition, % at 10 µM; CHO-K1 Gal4-SF-1 LBD luciferase reporter; 0.55% of 65,000 active;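 active = inhibition above the mean inhibition of all tested compounds plus 3 SD, cut at about 48% in these data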
# Target sequence (Q13285 whole entry, looked up, the tested form may be a part): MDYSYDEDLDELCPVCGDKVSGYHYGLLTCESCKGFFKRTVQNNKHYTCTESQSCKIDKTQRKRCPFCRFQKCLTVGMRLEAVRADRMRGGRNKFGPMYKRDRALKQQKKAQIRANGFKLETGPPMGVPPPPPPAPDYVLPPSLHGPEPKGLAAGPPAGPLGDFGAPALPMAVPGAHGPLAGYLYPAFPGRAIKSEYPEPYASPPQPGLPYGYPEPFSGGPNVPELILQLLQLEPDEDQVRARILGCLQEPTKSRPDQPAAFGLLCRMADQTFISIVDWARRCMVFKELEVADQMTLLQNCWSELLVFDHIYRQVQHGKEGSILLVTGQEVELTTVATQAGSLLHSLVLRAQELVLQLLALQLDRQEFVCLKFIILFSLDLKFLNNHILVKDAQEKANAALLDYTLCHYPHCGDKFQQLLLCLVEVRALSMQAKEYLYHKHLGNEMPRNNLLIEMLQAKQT
# Numbers stand for hits; . = inactive. This is one part of a sample in which hits are shown more often than they occur.
SMILES,SF-1 inh
CCN(CC)c1ccc2c(c1)OC(N)=C(C#N)C2c1cccnc1 (configuration not stated),64.6
O=C(NCc1nnc(SCC(=O)N2CCC(Cc3ccccc3)CC2)o1)c1ccccc1F,.
CC(=O)Nc1ccc(C(=O)OC2CCOC2=O)cc1 (configuration not stated),.
CCOC(=O)c1ccc(NC(=O)CSc2nnc(-c3ccncc3)n2C)cc1,.
Cc1nn(Cc2ccccc2)c(Cl)c1C(=O)OCc1nnc(-c2ccc(Cl)cc2)o1,.
Cn1nc(-c2ccc(Cl)cc2)c2cc(C(=O)NCCCN3CCCC3)sc21,.
CCS(=O)(=O)Nc1cc(-c2nc3cccnc3s2)ccc1C,.
c1ccc(OCc2nn3c(-c4ccncc4)nnc3s2)cc1,.
CC(=O)Nc1cccc(NC(=O)c2cc3ccccc3o2)c1,.
O=S(=O)(c1ccc2c(c1)C(=NO)c1cc(S(=O)(=O)N3CCCCC3)ccc1-2)N1CCCCC1,96.5
O=S1(=O)Nc2c(ccc3cccnc23)-c2ccccc21,91
O=S1(=O)C=C(Sc2nc3ccccc3s2)c2ccccc21,93.2
CCCOc1ccccc1C(=O)N(Cc1cccs1)C1CCS(=O)(=O)C1 (configuration not stated),.
CCn1c(COc2ccccc2)nnc1SCC(=O)NC1CCCCC1,.
Cc1ccc(-c2nc(-c3ccccn3)no2)cc1,92.2
Cn1c(SCc2ccc(F)cc2)nnc1-c1ccccn1,.
CC(=O)c1ccc(Nc2ncnc3c2oc2ccccc23)cc1,.
Cn1c(-c2ccc3ccccc3n2)nc2cnccc21,.
CCOC(=O)C(Cc1cc(C(C)=O)ccc1OCC)C(=O)OCC,.
COc1ccc(S(=O)(=O)N2Cc3ccccc3CC2C(=O)Nc2nccs2)cc1OC (configuration not stated),.
CCOC(=O)N1CCN(C(=O)c2ccc3c(c2)sc2nc(-c4ccccc4)cn23)CC1,.
CC(CC1C(C#N)=C(N)OC2=C1C(=O)CCC2)c1ccccc1 (configuration not stated),.
COc1ccc(CNc2ccc3c(c2)nc(C)n3C)cc1,.
Cc1cc(C)n2nc(S(=O)(=O)NCCc3ccccc3)nc2n1,.
Cc1c(C(=O)O)oc2c1ccc1ccccc12,.
SMILES,SF-1 inh
Cc1cc(=O)[nH]c(N2CCN(Cc3ccccc3)CC2)n1,.
Cc1cc(NS(=O)(=O)c2ccc(NC(=O)Nc3ccc4c(c3)OCO4)cc2)no1,.
O=[n+]1cc(-c2cc3ccccc3o2)n([O-])c2c1CCCC2,.
CCCCCOC(=O)c1[nH]c2c(c1C)C(=O)CC(c1ccco1)C2 (configuration not stated),57.4
O=C(CCN1C(=O)C2CC=C(Cl)CC2C1=O)N1CCCCC1 (configuration not stated),.
Cn1cc(C(=O)NCCN2CCN(c3ccccc3F)CC2)c2c3ccccc3n(C)c2c1=O,.
CC(C)n1c(N2CCN(C(=O)NCc3ccccc3)CC2)nc2ccccc21,.
O=C(Nc1ccc(N2CCOCC2)cc1)c1cnsn1,68.7
Cc1ccc2c(c1)[nH]c1c(N3CCN(Cc4ccccc4)CC3)ncnc12,50
CC(C)Sc1nnc(-c2c[nH]c3ccccc23)n1C,.
O=S(=O)(NCC1CCCO1)c1ccc(S(=O)(=O)N2CCc3ccccc3C2)cc1 (configuration not stated),.
CCNC(=O)COC(=O)COc1ccc(Cl)cc1C,.
Cc1ccnc(SCC(=O)Nc2sc3c(c2C#N)CCCC3)n1,76.0
CCc1nc(NCc2ccccn2)c2oc3ccccc3c2n1,.
CCOC(=O)N1CCC(NC(=O)c2ccc(OC)c(CN3CC(=O)N4CCCC4C3=O)c2)CC1 (configuration not stated),.
O=C(CCCSc1nc2ccccc2[nH]1)NC1=NCCS1,.
Cc1ccc(OCC(=O)Nc2ccc(N3CCOCC3)cc2)cc1,.
C=CCNC(=O)C(C#N)c1nc2ccccc2nc1N1CCN(Cc2ccccc2)CC1 (configuration not stated),.
c1ccc(-c2cnc(CSc3nnc4ccccn34)o2)cc1,.
O=S(=O)(Nc1cccc2ncccc12)c1cccs1,95.7
O=C(NC1CCCCC1)C1CCN(c2nccs2)CC1,.
Cc1ccc(-c2csc(N3CCC(NS(=O)(=O)c4ccc5c(c4)OCCO5)CC3)n2)cc1,53
O=C(Nc1nccs1)c1ccc(COc2ccc(F)cc2)o1,.
CCCCN(C)S(=O)(=O)c1ccc(C(=O)Nc2nnc(CSC)o2)cc1,.
c1ccc2c(c1)CCN(c1ncnc3c1[nH]c1ccccc13)C2,86
SMILES,SF-1 inh
O=C(Nc1nnc(C2CC2)o1)c1ccc(S(=O)(=O)N2CCCc3ccccc32)cc1,49.1
Cc1ccccc1C(=O)Nc1ccc(Br)cn1,.
O=C(OCC(=O)c1c[nH]c2ccccc12)C1=COCCO1,.
COC(=O)Nc1ccc(S(=O)(=O)N2c3ccccc3CCC2C)cc1 (configuration not stated),.
COc1cccc(-c2nc(-c3ccccn3)no2)c1OC,.
CCOC(=O)CSc1nc(C)cc(Oc2ccc(=O)n(C)n2)n1,.
O=C(Nc1ccc(N2CCOCC2)c(Cl)c1)c1ccc(Br)o1,.
CC(=O)c1c(C)[nH]c(C(=O)OCC(=O)Nc2ncc(Cl)c(C)c2Cl)c1C,.
COC(=O)c1c(NC(=O)c2ccc(C)o2)sc2c1CCCCC2,.
CC(=O)NC1Sc2ccccc2N=C1c1ccccc1 (configuration not stated),.
CN(c1ccccc1)S(=O)(=O)c1ccc(C(=O)Nc2nnc(-c3ccc(F)cc3)o2)cc1,.
CC(=O)c1ccc(OCC(O)CN2CCCC(C)C2)cc1 (configuration not stated),.
CCOC(=O)c1cc(-c2ccncc2)nc2c1c(C)nn2-c1ccccn1,.
O=C(Nc1cccc(-c2cn3ccsc3n2)c1)c1ccccc1,.
Cn1c(CSc2nc3ccccc3s2)nc2ccccc21,.
CCOC(=O)C1=Nc2ccccc2C1=[N+]=[N-],83.6
CN1CCN(/C=N/c2sc3c(c2C#N)CCCCC3)CC1,.
COc1cccc(OC)c1C(=O)Nc1ccc(CN2CCOCC2)cc1,.
COC(=O)c1[nH]c2ccccc2c1NC(=O)CN1CCN(c2cccc(Cl)c2)CC1,.
Nc1nsc2ccccc12,58
OCCN1CN=C(Nc2nc3ccccc3s2)NC1,.
Cc1nc2ccc(NC(=O)Cn3cnc4c3c(=O)n(C)c(=O)n4C)cc2s1,.
Cc1ccc(-c2nc(-c3ccccn3)no2)cc1Cl,85.8
COc1ccc(C)cc1NC(=O)NC1CCN(Cc2ccccc2)CC1,.
O=S(=O)(c1ccccc1)c1cccc(S(=O)(=O)N2CCCCC2)c1,.
SMILES,SF-1 inh
CCOC(=O)c1c(C)nc(-c2ccccc2)nc1N,.
Cc1cc(C)nc(SCC(=O)N2CCCCC2)n1,.
Cc1ccc(Cn2c(CN3CC(C)OC(C)C3)nc3c2c(=O)n(C)c(=O)n3C)cc1 (configuration not stated),.
c1ccc2nc(-c3nc4ccccc4o3)ccc2c1,63.8
CN1CCN(S(=O)(=O)c2ccc(-c3ccc(S(=O)(=O)N4CCN(C)CC4)cc3)cc2)CC1,.
CCCC(=O)N1CCN(c2ccc(NC(=O)c3cc4ccccc4o3)cc2Cl)CC1,48.2
Cc1noc(C)c1COC(=O)c1cc2c3ccccc3n(C)c2s1,.
Cc1nc(CSc2nnc(C)s2)cs1,.
COc1ccccc1C1/C(=C(/O)c2ccc(C)cc2)C(=O)C(=O)N1CCN1CCOCC1 (configuration not stated),.
O=C(Nc1ccc2oc(-c3ccccc3)nc2c1)c1cccnc1,.

# From PubChem
